NALP1 yeast inh – blocks the NALP1 inflammasome reconstituted in yeast; S. cerevisiae NALP1/ASC/caspase-1 growth, X-gal OD620, 72 h; inhibition, % at 10 µM; 280,000 compounds, 0.61% hits; AID 2071; in the data active means inhibition mostly above about 24%, no sharp cut-off; inactive means mostly below about 32%
TIM10 inh – TIM10 yeast growth inhibition. 330,000 compounds, 1.4% hits. S. cerevisiae TIM10 strain growth, BacTiter-Glo luminescence, 24 h. inhibition, % at 10 µM;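 active means inhibition of 40% or more at the single tested concentration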;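 further: wild-type TIM10 isogenic control strain grown at permissive 25 °C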
V-ATPase pH – alters yeast V-ATPase proton transport; AID 504577; S. cerevisiae, pHLuorin cytosolic pH fluorescence; 350,000 compounds, 0.37% hits; response, % at 10 µM; in the data active means response mostly above about 7.3%, no sharp cut-off; inactive means mostly below about 5.4%; further: actives read high
NALP3 yeast inh – NALP3 inhibition in yeast. Yeast reconstituted NLRP3/ASC/caspase-1, beta-gal luminescence, 24 h. 330,000 compounds, 0.39% hits. AID 2825. inhibition, % at 10 µM;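 active means inhibition of 50% or more; inactive means inhibition below 50%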;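 further: plate controls were induced DMSO wells for no effect and uninduced yeast grown without galactose for full effect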
tim10-1 inh – inhibits growth of tim10-1 mutant yeast. S. cerevisiae tim10-1 ts strain growth, BacTiter-Glo, 24 h. inhibition, % at 20 µM. 330,000 compounds, 2.2% hits. AID 463190;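 active means inhibition of at least 40%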;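 further: mutant grown at 25 °C; 0% = DMSO wells with yeast and 100% = wells holding no yeast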
tim23-1 inh – inhibits growth of tim23-1 mutant yeast; S. cerevisiae tim23-1 growth, BacTiter-Glo luminescence, 24 h; inhibition, % at 20 µM; 330,000 compounds, 1.3% hits; AID 463212;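 active means growth inhibition of the mutant yeast at or above 50%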;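 further: temperature-sensitive mutant grown at 25 °C; plate controls were DMSO-treated mutant yeast for no effect and medium wells lacking yeast for full effect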
tim23-1 conf – confirmation of tim23-1 mutant yeast growth inhibitors; AID 463218; inhibition, % at 20 µM; 4,400 compounds, 83% hits; S. cerevisiae tim23-1 growth, BacTiter-Glo luminescence, 24 h; shares compounds with tim23-1 inh;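 active means inhibition above about 39% in either of two replicate wells at 20 µM, limit read from the data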;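 further: temperature-sensitive tim23-1 mutant grown at 25 °C; 0% = DMSO wells with yeast and 100% = medium wells without yeast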
* hit, by the source's call; / = not tested or not shown. Compounds with a hit are over-represented: about 4.2% of the library has one in this group of screens.

SMILES | NALP1 yeast inh | TIM10 inh | V-ATPase pH | NALP3 yeast inh | tim10-1 inh | tim23-1 inh | tim23-1 conf
COc1cccc(Nc2nc(-c3ccccc3)nc3ccccc23)c1 | -5 | 38 | 2 | 13 | 27 | 50* | 45*
Cc1cc(Nc2ccccc2)nn1C(=O)c1ccccc1 | 53 | 30 | 2 | 7 | 0 | 51* | 52*
Oc1ccc(-c2cn3c(n2)SCC3)cc1 | 2 | 2 | 5 | 13 | 0 | 3 | /
O=C(Nc1ccc(F)cc1)c1nc(S(=O)(=O)Cc2ccccc2)ncc1Cl | -12 | 3 | 1 | 32 | 31 | 61* | -126
Brc1ccc(-c2nc(-c3ccccn3)no2)o1 | -2 | 10 | -4 | 25 | -4 | 7 | /
O=C(CC(=O)c1cc(Cl)ccc1O)c1ccccc1 | -19 | 23 | 2 | 17 | 34 | 55* | 65*
Cn1c(=O)c(C(=O)NCc2ccccc2)c(O)c2ccccc21 | 2 | -2 | -1 | 22 | -16 | 54* | 26
CCCC(=O)NC(c1ccc(C)cc1)c1ccc2cccnc2c1O (stereo not drawn) | 8 | -24 | 1 | 17 | -8 | 61* | 58*
C#CCOCCOCCOCCNc1nc(N2CCN(C(=O)CCCCCCCCCCNC(=O)Cn3cc(C[C@@H](C)O)nn3)CC2)nc(N2CCN(C(=O)CCCCCCCCCCNC(=O)[C@H](CCCCN)n3cc(C[C@@H](C)CC)nn3)CC2)n1 | / | 7 | 4 | 30 | 34 | 54* | 56*
CCCCNc1c(-c2ccc(OC)c(SC(C)CC)c2)nc2ccc(C)cn12 (stereo not drawn) | / | 3 | -1 | 46 | 4 | 54* | 41*
CSC(=NC#N)N1CCN(c2ccc([N+](=O)[O-])cc2)CC1 | 4 | 2 | 0 | 16 | 2 | -4 | /
CCc1cc(C(=O)c2ccc(C)cc2)c(NC(=O)CCl)s1 | 12 | 28 | -3 | -16 | 40 | 50* | 49*
CC(C)NS(=O)(=O)c1ccc(OCC(=O)N2CCN(c3ccccc3)CC2)cc1 | 10 | 11 | -2 | 3 | 16 | -10 | /
Cc1ccc(-c2nc(CS(=O)(=O)CC(=O)Nc3cc(F)ccc3F)c(C)o2)cc1 | 21 | 7 | -12 | 1 | 5 | 20 | /
O=C(CCC(=O)c1cccs1)NCc1cccc(Cl)c1 | / | 10 | 1 | 21 | 12 | 4 | /
CCCCc1c(C)nc2ccc(C)cc2c1SCCC(=O)O | 27 | 10 | -1 | 15 | 22 | 55* | 34
Cc1ccc(NC2=C/C(=N/S(=O)(=O)c3cccs3)c3ccccc3C2=O)cc1C | 28 | / | 1 | / | / | / | /
O=C(O)CSc1c(-c2cccs2)[nH]c2ccccc12 | 29 | 3 | -4 | 8 | 20 | 27 | /
N#C/C(=C\c1ccc(OC(F)F)cc1)C(=O)N1CCCCC1 | / | 25 | 3 | 10 | 33 | 62* | 44*
Cc1ccc(-c2nnc(N3CCCCC3)c3ccccc23)cc1 | 16 | 36 | -4 | 6 | 38 | 54* | 53*
Cc1ccc(C(=O)/C=C/C(=O)c2ccc(C)cc2)cc1 | -8 | 36 | 3 | 26 | 32 | 58* | -72
CCOc1ccc(-c2cccc(NC(=O)c3cccs3)c2)nn1 | / | -2 | -10 | 22 | 5 | 63* | 47*
Cn1c(=O)c2c(nc(SCCN3CCOCC3)n2Cc2ccccc2Cl)n(C)c1=O | -76 | 10 | 0 | -1 | 27 | 31 | /
CC(C)n1c2ccccc2c2nc3ccccc3nc21 | -1 | 20 | -1 | -31 | 37 | 51* | 52*
C[C@H]1COC(=O)[C@@H](NC(=O)OCC2c3ccccc3-c3ccccc32)C/C=C\C[C@H](CC(=O)NCCO)C(=O)N1 | / | 12 | -3 | 5 | -6 | -9 | /
SMILES | NALP1 yeast inh | TIM10 inh | V-ATPase pH | NALP3 yeast inh | tim10-1 inh | tim23-1 inh | tim23-1 conf
O=S(=O)(CCN1CCOCC1)c1ccc(OC(F)(F)F)cc1 | -5 | 9 | 6 | 10 | -8 | 10 | /
CCC(=O)NC(C)c1cc(Cl)c2cccnc2c1O (stereo not drawn) | / | 9 | 1 | 18 | 31 | 55* | 58*
C=CCNCc1cccn1-c1sc2c(c1C#N)CCCC2 | 10 | 7 | -4 | 10 | 21 | 15 | /
Cc1ccc2[nH]cc(C(=O)CCl)c2c1 | 20 | 36 | 0 | 6 | 13 | 58* | 66*
c1ccc(N2CCN(c3nc4cc5c(cc4s3)OCO5)CC2)cc1 | 37 | 4 | 4 | 21 | 14 | 6 | /
COc1ccc(C(=O)CC(=O)c2ccccc2O)cc1 | 15 | 7 | 1 | 30 | 4 | 50* | 52*
Cc1ccccc1CS(=O)(=O)c1ncc(Cl)c(C(=O)Nc2ccc(F)cc2)n1 | 15 | 6 | -6 | 41 | -1 | 62* | -23
C(=N\Nc1nc2ccccc2s1)/c1ccccn1 | -9 | 25 | 0 | 17 | 37 | 58* | 61*
COc1ccc(OC)c2c1sc(=NC(=O)C(C)C)n2C | -1 | 24 | 1 | 28 | 31 | 53* | 47*
COc1ccccc1C(=O)NC(=S)Nc1ccccc1N1CCCC1 | 2 | 35 | -2 | 7 | 33 | 36 | /
O=C(NCC(=O)N1CCC2(CC1)NCCc1[nH]cnc12)c1ccc2ccccc2c1 | 21 | 0 | 0 | 6 | -10 | -12 | /
Cc1cccc(Nc2nc(N)c([N+](=O)[O-])c(N3CCCC(C)C3)n2)c1 (stereo not drawn) | 33 | -46 | 1 | 10 | 23 | 50* | 20
C=CCOc1ccc2c(OC)c3ccoc3nc2c1OC | 3 | 16 | -1 | 25 | 11 | 36 | /
O=C(COC(=O)CNS(=O)(=O)/C=C/c1ccccc1)Nc1cc(S(=O)(=O)N2CCCCC2)ccc1Cl | 12 | -15 | 2 | 11 | 5 | -10 | /
C#CCOCCOCCOCCNc1nc(N2CCN(C(=O)CCCCCCCCCCNC(=O)[C@H]([C@@H](C)CC)n3cc(CCCCN=C(N)N)nn3)CC2)nc(N2CCN(C(=O)CCCCCCCCCCNC(=O)[C@H](CCCCN)n3cc(C[C@@H](C)CC)nn3)CC2)n1 | / | 18 | / | 19 | 26 | 52* | 45*
C=CC[C@H](CC(=O)N(CCO)Cc1ccccc1)C(=O)N[C@H](COC(=O)[C@@H](CC=C)CC(=O)OC(C)(C)C)Cc1c[nH]c2ccccc12 | / | 1 | 4 | 11 | -7 | 1 | /
O=C(COc1cccnc1[N+](=O)[O-])Nc1ccc(Cl)c(S(=O)(=O)N2CCOCC2)c1 | 2 | -8 | 2 | 1 | 0 | 6 | /
Cc1nc2cc(-c3ccccc3)sc2c(=O)n1N | -1 | 33 | 0 | 13 | 36 | 51* | 53*

Source: PubChem
